Unmarked numbers belong to inactive results. Active and inactive are the calls of the source. Calls follow the shape of the dose curve; as a rule, active = well fitted activation curve with a large enough effect; inconclusive = small, poorly fitted or top-dose-only effect, or effect the other way; inactive = flat fitted curve, though single readings scatter.
Assay: Cellular Toxicity (caspase-3) Renal Proximal Tubule (AID 667);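 also: cells exposed to compound for 16 hours at 37 °C before detection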
Conditions: renal proximal tubule cells, primary cells freshly taken from rat, solvent-only wells 0%, staurosporine 100%; series mostly up to 91.7 µM; caspase-3 activation: at the top concentration
Text: NIH Chemical Genomics Center [NCGC]
NIH Molecular Libraries Screening Centers Network [MLSCN]
National Institutes of Environmental Health Sciences [NIEHS]
National Toxicology Program [NTP]
We have developed a 1536-well cell-based assay for quantitative high throughput screening (qHTS) against a number of cell lines to determine in vitro caspase 3/7 activity of small molecules. This particular assay uses the primary kidney proximal tubule cells freshly isolated from rat.
NCGC Assay Protocol Summary:
The Caspase-Glo 3/7 assay (Promega) is a homogeneous method to measure caspase-3 and caspase-7 activities in cultured cells. The quantitation of caspase 3/7 activity is based on the cleavage of a peptide-aminoluciferin substrate. After caspase cleaves the substrate the free aminoluciferin is liberated and serves as the substrate of luciferase, which generates the light. The luminescent signal is proportional to the amount of caspase 3/7 activity present.
Using the Caspase-Glo 3/7 assay, the amount of caspase 3/7 activity was measured in the rat kidney proximal tubule cells with complete culture medium following compound treatment for 16 hours. The assay was performed in opaque white 1536-well plates. In the screen, staurosporine and doxorubicin were used as positive controls. Library compounds were measured for their ability to cause the activation of caspase 3/7 in the cell line, as reflected by an increase in luminescence signal, in a concentration-dependent manner. Data were normalized to the controls for basal activity (DMSO only) and 100% stimulation (10 uM staurosporine). AC50 values were determined from concentration-response data modeled with the standard Hill equation.
qHTS protocol for caspase 3/7 assay in rat kidney proximal tubule cells
[Step] [Parameter] [Value] [Description]
1. Reagent; 5 uL; 1000 rat kidney proximal tubule cells/well
2. Time; 5 hr; 37 °C incubation
4. Controls; 23 nL; doxorubicin 7 pM to 100 uM & staurosporine 1.4 pM to 20 uM
5. Time; 16 hr; 37 °C incubation
6. Reagent; 5 uL; Caspase-Glo 3/7 reagent
7. Time; 1 hr; Room Temperature
8. Detection; Luminescence; Viewlux plate reader
Keywords: caspase 3/7, apoptosis, rat kidney proximal tubule cells, luminescence, NTPHTS, NTPHTS_NCGC, NIEHS, EPA, DSSTox, MLSMR, MLSCN, NIH Roadmap, qHTS, NCGC

Row | SMILES | caspase-3 activation [%] | outcome
1 | O=C1c2c(O)cccc2Cc2cccc(O)c21 | 12.2 | 
2 | CC1(C)[C@@H]2CC[C@@]1(C)C(=O)C2 | -3.61 | 
3 | Cc1cc2nc3c(=O)[nH]c(=O)nc-3n(C[C@H](O)[C@H](O)[C@H](O)CO)c2cc1C | -9.48 | 
4 | [Cl][In]([Cl])[Cl] | -5.7 | 
5 | COC(=O)C1=C(C)NC(C)=C(C(=O)OC)C1c1ccccc1[N+](=O)[O-] | -8.66 | 
6 | CN(C)CCC=C1c2ccccc2CCc2ccccc21 | 4.79 | 
7 | CCCCCCCCCCCCOS(=O)(=O)O |  | inactive
8 | CCCCOC(=O)c1ccc(O)cc1 | -8.4 | 
9 | Nc1ccc(S(=O)(=O)Nc2nccs2)cc1 | -4.25 | 
10 | NCCNCCNCCNCCN | 7.28 | 
11 | COc1ccccc1O |  | inactive
12 | Cc1cc(CC(=O)O)n(C)c1C(=O)c1ccc(Cl)cc1 | 4.19 | 
13 | NC(=O)N/N=C/c1ccc([N+](=O)[O-])o1 | -14.1 | 
14 | Cc1c(O)cccc1C(=O)N[C@@H](CSc1ccccc1)[C@H](O)CN1C[C@H]2CCCC[C@H]2C[C@H]1C(=O)NC(C)(C)C | 4.97 | 
15 | CC12CCC(CC1)C(C)(C)O2 | 0.119 | 
16 | C[C@]12C[C@H](O)[C@H]3[C@@H](CCC4=CC(=O)CC[C@@]43C)[C@@H]1CC[C@@H]2C(=O)CO | -2.01 | 
17 | O=C1O[C@H]([C@@H](O)CO)C(O)=C1O | -5.25 | 
18 | Oc1cccc(O)c1 | 5.63 | 
19 | NC(=O)c1ncn([C@@H]2O[C@H](CO)[C@@H](O)[C@H]2O)n1 | 2.42 | 
20 | NCCNCCNCCN | -0.769 | 

— PubChem BioAssay (NCATS)
